# rTrxR1 inhibitor = blocks rat thioredoxin reductase 1 | Potency, µM (titrated, usually from 114 µM), most hits filed as inhibitors | 1% of 390,000 active | recombinant rTrxR1, NADPH fluorescence consumption, selenite substrate | O89049; note: nearly all actives have a fitted effect of over 65% in size
#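 Rat TrxR1 (90 nM in the dispensed reagent) was pre-reduced with 400 uM NADPH for 5 min at room temperature, then incubated with compound for 15 min. After 400 uM selenite was added, NADPH fluorescence (Ex 340/Em 450 nm) was followed for 8 min.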
# GALK inh = inhibitors of human galactokinase; 0.007% of 270,000 active; AID 1868; P51570; Purified GALK, Kinase-Glo residual ATP luminescence; Potency, µM (series often up to 57.5 µM), usual class: inhibitors
#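 GALK at 5 nM final was combined with compound, 35 uM ATP and 100 uM galactose in HEPES pH8.0 with MgCl2 and DTT. The reaction ran one hour at room temperature before luminescent ATP detection.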
# Six1-Eya2 inh = blocks human Six1 binding to Eya2; AlphaScreen GST-Six1/His-Eya2 binding, biochemical; hits give low values; AID 651725; activity change, % (no concentration beside the values); 0.56% of 360,000 active; Q15475+O00167; in the data active = activity change below about -65%; inconclusive = mostly about -30% to -63%
# Target sequence (O00167 whole entry, looked up): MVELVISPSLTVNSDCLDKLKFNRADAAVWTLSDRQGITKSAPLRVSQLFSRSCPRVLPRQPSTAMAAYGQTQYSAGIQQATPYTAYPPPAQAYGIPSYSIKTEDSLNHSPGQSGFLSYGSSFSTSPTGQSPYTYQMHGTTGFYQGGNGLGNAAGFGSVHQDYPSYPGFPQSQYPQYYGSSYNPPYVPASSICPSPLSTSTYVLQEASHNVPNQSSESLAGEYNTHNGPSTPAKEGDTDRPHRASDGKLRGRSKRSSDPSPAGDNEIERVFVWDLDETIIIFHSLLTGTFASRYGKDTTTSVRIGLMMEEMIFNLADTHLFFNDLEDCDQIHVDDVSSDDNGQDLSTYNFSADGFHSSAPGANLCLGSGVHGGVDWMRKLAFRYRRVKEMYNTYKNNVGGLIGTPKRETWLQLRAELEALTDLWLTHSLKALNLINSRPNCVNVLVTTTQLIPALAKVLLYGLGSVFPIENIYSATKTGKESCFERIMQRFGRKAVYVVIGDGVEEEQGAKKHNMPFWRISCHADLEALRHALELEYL
# Target sequence (Q15475 whole entry, looked up): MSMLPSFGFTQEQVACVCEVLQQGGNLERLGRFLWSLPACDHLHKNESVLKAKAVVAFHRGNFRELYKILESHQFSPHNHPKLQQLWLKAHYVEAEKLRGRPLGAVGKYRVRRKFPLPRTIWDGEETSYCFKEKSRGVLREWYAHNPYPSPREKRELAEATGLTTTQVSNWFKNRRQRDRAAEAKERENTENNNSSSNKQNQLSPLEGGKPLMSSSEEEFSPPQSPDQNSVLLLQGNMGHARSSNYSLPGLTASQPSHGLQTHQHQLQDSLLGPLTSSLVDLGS
#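 AlphaScreen with GST-Six1 and His-Eya2 (5X mix: 250 nM and 500 nM), glutathione donor and nickel acceptor beads; buffer 50 mM Tris pH 8.0, 300 mM NaCl, 1 mM TCEP; 1 h at 37 C in the dark.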
# TrxR1 substrate = is turned over as a substrate by rat TrxR1; purified TrxR1 substrate turnover, NADPH consumption readout; O89049; Potency, µM (series often up to 114 µM); 0.01% of 390,000 active; note: nearly all actives have a fitted effect of over 50% in size
#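 Rat TrxR1, dispensed at 90 nM, was prereduced with 400 uM NADPH (final) for 5 min at ~22 deg C, then incubated with compound 15 min before 400 uM selenite. A first-read NADPH fluorescence drop versus no-compound background flagged substrates.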
# Eya2 phos inh = blocks the phosphatase activity of human Eya2. O00167. recombinant Eya2, OMFP fluorescence dephosphorylation (OMFP is methylfluorescein phosphate). Potency, µM (series often up to 76.9 µM), actives largely listed as inhibitors. 0.006% of 330,000 active. AID 488837
#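 Eya2 protein (added as 0.2 uM solution) was preincubated with compound for 10 min at ambient temperature in 50 mM HEPES pH 7.5, 50 mM NaCl, 5 uM MgCl2, 0.05% BSA, 1 mM DTT. OMFP (added at 50 uM) then reacted 10 min; fluorescence read at 485/525 nm.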
# CtBP-E1A blk = inhibitors of CtBP/E1A interaction | AlphaScreen GST-E1A/His-CtBP binding, 1536-well; hits give low values | 0.49% of 340,000 active | activity change, % (no concentration beside the values); in the data active = activity change below about -65%; inconclusive = mostly about -30% to -63%
#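 Homogeneous bead-based format: GST-tagged E1A captured on glutathione donor beads, His-tagged CtBP on nickel acceptor beads; compounds precede bead addition by 2 h at 37 °C.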
# A number is an active result; i = inactive; ? = inconclusive; nt = no result shown; [ ] = dose if it differs, or a comment. The list is not random: actives were taken first. Their share in the collection is about 1.5%. Unless noted, calls come from the whole dose curve; as a rule, active = well fitted curve in the direction sought with a large enough effect; inconclusive = small, poorly fitted or top-dose-only effect, or another doubt; inactive = no such curve, though single readings can be large; an effect the other way counts as inactive or inconclusive.
SMILES,rTrxR1 inhibitor,GALK inh,Six1-Eya2 inh,TrxR1 substrate,Eya2 phos inh,CtBP-E1A blk
COc1ccc(OC)c(NC(=O)Cn2c(=O)n(-c3cccc(C)c3)c(=O)c3c2c2cc(C)ccc2n3C)c1,i,nt,nt,i,nt,nt
COc1ccc(NC(=O)Cn2c(=O)n(CCC(=O)NCc3ccccc3OC)c(=O)c3ccccc32)cc1Cl,i,nt,nt,i,nt,nt
Cn1c(=O)[nH]c(=O)c2c1nc(Br)n2CCC(=O)c1ccccc1,18µM,i,i,i,i,i
O=C1/C(=C/C=C/c2ccco2)SC(=S)N1NS(=O)(=O)c1ccccc1,44.7µM,nt,?,i,i,i
O=C(Oc1ccc(N(C(=O)c2ccncc2)S(=O)(=O)c2ccc(Cl)cc2)cc1)c1ccncc1,?,i,i,i,i,i
O=C1OC(c2cccs2)=N/C1=C\c1ccc(-c2ccccc2Cl)o1,?,i,?,i,i,?
CC[C@@]1(c2ccccc2OC)C(=O)N(C(=O)OC)N1C(=O)OC,?,nt,i,i,i,i
Cn1ncc2cc(NC(=S)NC(=O)c3ccccc3)ccc21,25.1µM,i,i,i,i,i
COc1ccccc1C(=O)Nc1ccc2nc3n(c(=O)c2c1)CCCC3,i,i,i,i,i,i
O=C1/C(=C\c2ccco2)CCC/C1=C\c1ccco1,2.2µM,i,i,i,i,i
CCCCCOc1ccc(NC(=O)CSc2cccc3cccnc23)cc1,i,i,-92.0,i,i,-94.9
COc1cc2nc(N3CCCN(C)CC3)nc(NC3CCN(C)CC3)c2cc1OC,?,nt,nt,i,nt,nt
S=C(Nc1ccccc1)Nc1nccs1,?,i,i,i,i,nt
Cc1ccc(-c2nc3s/c(=C\c4ccco4)c(=O)n3n2)cc1,i,i,i,i,i,i
O=C(CCN1C(=O)/C(=C/c2ccco2)SC1=S)Nc1ccc(C(=O)O)c(O)c1,44.7µM,i,?,i,i,i
Cc1ccc(-n2c(=O)c3cccnc3n2CC(=O)Nc2ccc(Br)cc2)cc1C,i,nt,nt,i,nt,nt
Cc1ccc(/C=C2/SC(=S)N(C3CCCCC3)C2=O)o1,i,i,i,i,i,i
CCCC(=O)N(C)c1ccc(/C=C2\C=Cc3ccccc32)cc1,20µM,nt,nt,i,nt,nt
Cc1cccc(NC(=S)N/C(=N/S(=O)(=O)c2ccccc2)c2ccccc2)c1,16µM,i,i,i,i,i
NN/C(=C\[N+](=O)[O-])Nc1ccc(Cl)cc1,16µM,i,i,i,i,i
Cc1ccc(-c2nc(CS(=O)CC(=O)N3CCN(c4ccc(F)cc4)CC3)c(C)o2)cc1 (stereo not given),?,i,i,i,i,nt
O=C(NCc1ccc(F)cc1)c1ccc(CSc2nc3ccncc3n2Cc2ccc(F)cc2)cc1,i,nt,nt,i,nt,nt
Cc1ccc(-c2ccc(NC(=O)C3C4C=CC(C4)C3C(=O)O)cc2)o1 (stereo not given),22.4µM,i,i,i,i,i
Cc1ccc(C(=O)Oc2oc(-c3ccccc3)nc2C=Nc2ccc(N(C)C)cc2)cc1,?,i,i,i,i,i
CC(=O)/C(=C/c1ccccc1)C(=O)Nc1ccccc1C,25µM,i,i,i,?,nt
SMILES,rTrxR1 inhibitor,GALK inh,Six1-Eya2 inh,TrxR1 substrate,Eya2 phos inh,CtBP-E1A blk
CCOc1ccc(CCNc2ccc3nnc(-c4ccccc4)n3n2)cc1OCC,i,nt,-72,i,i,?
Cc1cccc(NC(=O)Cn2cc(S(=O)(=O)N3CCCC3)c(S(=O)(=O)N3CCCC3)c2)c1C,i,nt,nt,i,nt,nt
Cc1ccc(/C=C/C(=O)OCC(=O)N2CC(=O)Nc3ccccc32)o1,28µM,i,i,i,?,i
COc1ccc(CNC(=O)c2nc(SC(C)C)ncc2Cl)cc1,i,nt,nt,i,nt,nt
COc1ccc(OC)c(/C=N/NC(=O)c2cc(-c3ccc(C)o3)nc3ccccc23)c1,79µM,i,i,i,i,i
Cc1ccc(S(=O)(=O)/N=C2/C=C(Sc3ncn[nH]3)C(=O)c3ccccc32)c(C)c1,nt,i,nt,nt,i,nt
Cc1ccc(-c2nc(CS(=O)CC(=O)NC3CCC(C)CC3)c(C)o2)cc1 (stereo not given),15.8µM,i,i,i,i,i

# Assay outcomes: PubChem, National Center for Advancing Translational Sciences (NCATS)
